High-throughput results (PubChem)
Methyltransferases: Primary Screen for Target Class Profiling of Small Molecule Inhibitors of Methyltransferases; purified enzyme, MTase-Glo SAH luminescence; active compounds read low; calls only at 40 µM; 25,000 compounds, 3.9% hits; AID 1745853, 2022; call rule not given here
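Each enzyme was reacted with SAM and its substrate, with compounds tested once at 40 uM; SAH formed was read by MTase-Glo luminescence.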
* hit, by the source's call; i = inactive; + = active, no number; ! = not active in a repeat. Shown is part of a subset that was picked to be rich in hits. % is set by controls: 0 for no effect and ±100 for the full control effect.

SMILES | Methyltransferases
COc1cc2c(cc1OC)CN(C(=O)/C=C/c1c(-c3ccccc3)n(C)c3ncccc13)CC2 | +
Cc1cnc(CCNC(=O)Cc2ccncc2)n1CC1CC1 | i
COC(=O)c1ccc(=O)c2nc3/c(=C/O)c(O)cc(=O)c3[nH]c12 | +
N#C/C(=C\c1ccc(O)c(O)c1)C(=O)NCCCNC(=O)/C(C#N)=C/c1ccc(O)c(O)c1 | +!
COC(=O)C1=C2Nc3ccccc3C23CCN2CCCC(C(C)O)(C1)C23 (stereo unspecified) | +
CC1(C(=O)NC2CCCCCCC2)Cn2c(cc3sccc32)C(=O)N1C1CCCC1 (stereo unspecified) | i
C=CC(=O)Nc1cccc(Oc2nc(Nc3ccc(N4CCN(C)CC4)cc3)ncc2Cl)c1 | +
Cc1ccc(C)c(C(=O)Cn2nc3n(CCC(C)C)c(=O)c4ccc(C(=O)NC(C)C)cc4n3c2=O)c1 | i
CN1CCC[C@@H]1Cc1c[nH]c2ccc(CCS(=O)(=O)c3ccccc3)cc12 | +!
CCCN1C(=O)c2c(C(=O)NCc3ccc(OC(C)C)cc3)ncn2CC1(C)C(=O)NCc1ccc(F)cc1 (stereo unspecified) | i
COc1ccccc1CNC(=O)Cn1ccc2cc(S(=O)(=O)N3CCCCC3)ccc21 | i
N[C@@H](Cc1c[nH]c2ccccc12)C(=O)O | i
CC(C)c1ccc(N2C(=O)c3cc4sccc4n3CC2(C)C(=O)NC2CCCCCC2)cc1 (stereo unspecified) | i
O=S(=O)(Nc1cccc(F)c1)c1cccc(-c2nc(-c3ccccc3)no2)c1 | i
Cc1ccc(N2C(=O)c3cc4sccc4n3CC2(C)C(=O)NC2CCCCC2)c(C)c1 (stereo unspecified) | i
CC(=O)N1c2ccc(S(=O)(=O)N3CCCC3)cc2CC1C(=O)NCc1c(C)nn(C)c1C (stereo unspecified) | i
Cc1cc(-c2cc(OC(=O)c3ccccc3)ccc2Cl)cc2nnc(Nc3ccc(OCCN4CCCC4)cc3)nc12 | i
Cc1ccc(C)c(N2CCN(C(=O)c3ccc4c(=O)nc5c(-c6ccccc6F)n[nH]n5c4c3)CC2)c1 | i
O=C1Nc2ccc(I)cc2/C1=C/c1cc(Br)c(O)c(Br)c1 | +
COc1ccc2cc3n(c2c1)CC(C)(C(=O)NC1CCCC1)N(Cc1ccccc1)C3=O (stereo unspecified) | i
Cc1ccc(Nc2ccn3c(=O)n(CC(=O)Nc4ccc(C)cc4C)nc3n2)cc1 | i
CC(C)(C)NC(=O)Nc1cccc(Nc2ncc(F)c(NC(C)(C)CO)n2)c1 | i
CCCN1C(=O)c2cc(C(=O)NCCc3ccc(SC)cc3)nn2CC1(C)C(=O)NC1CCCC1 (stereo unspecified) | i
CCOC(=O)c1cc2n(n1)CC(C)(C(=O)NCc1ccc(Cl)cc1)N(CCc1ccco1)C2=O (stereo unspecified) | i
CC(C)Oc1ccc(CNC(=O)C(C)n2ccc3cc(S(=O)(=O)N4CCCC4)ccc32)cc1 (stereo unspecified) | i
SMILES | Methyltransferases
COc1ccc(-c2cc3n(n2)CC(C)(C(=O)NC2CCCCC2)N(Cc2ccco2)C3=O)cc1 (stereo unspecified) | i
CN(C(=O)Cn1c(=O)oc2cc(S(=O)(=O)N3CCCC3)ccc21)c1ccc(Br)cc1 | i
CCCCN1C(=O)c2ccccc2CC1(C)C(=O)NCc1ccccc1 (stereo unspecified) | i
CN1C(=O)c2cc(C(=O)NCc3ccccc3Cl)nn2CC1(C)C(=O)NCc1ccccc1 (stereo unspecified) | i
CCCN1C(=O)c2c(C(=O)NCc3ccc(OC)cc3OC)ncn2CC1(C)C(=O)NC1CCCC1 (stereo unspecified) | i
CNC(=O)c1cc(-c2cnc(OC)nc2)cc2c1OCCN2Cc1cccnc1 | i
CCC(C)NC(=O)c1ccc2c(=O)n(CC(C)C)c3nn(CC(=O)c4ccc(C)cc4)c(=O)n3c2c1 (stereo unspecified) | i
CCCn1c(=O)c2ccc(C(=O)NCC(C)C)cc2n2c(SCC(=O)Nc3ccc(C)cc3C)nnc12 | i
COc1ccccc1N1C(=O)CSc2c(c3ccccc3n2C)C1C(=O)NCc1ccccc1 (stereo unspecified) | i
O=C(O)/C=C/c1ccc(O)c(O[C@@H]2O[C@H](CO)[C@@H](O)[C@H](O)[C@H]2O)c1 | i
CCOc1ccc(C(=O)CSc2nnc3n(C)c(=O)c4ccc(C(=O)NC5CCCC5)cc4n23)cc1 | i
COc1ccc(-c2nnc3n(CCCOC(C)C)c(=O)c4ccccc4n23)c(O)c1 | i
Cc1nc(CCNC(=O)c2cnc(-c3cccnc3)nc2)cc(=O)[nH]1 | i
COc1ccc(-c2nnc3n(Cc4ccccc4)c(=O)c4ccccc4n23)cc1OC | i
Cc1ccc(NC(=O)CCc2nnc3n(Cc4ccccc4)c(=O)c4ccccc4n23)cc1C | i
CC(C)CCNC(=O)c1cc2n(n1)CC(C)(C(=O)NCc1ccccc1)N(C)C2=O (stereo unspecified) | i
CN1CCN(C(=O)c2ccc3cc(CCNc4ncnc5ccc(C#N)cc45)ccc3c2)CC1 | +
CCC(C(=O)NC)n1ccc2cc(S(=O)(=O)N3CCCCC3)ccc21 (stereo unspecified) | i
CN(C)CCNC(=O)c1cc2n(n1)CC(C)(C(=O)NCc1ccccc1)N(C)C2=O (stereo unspecified) | i
Cc1cc(=O)oc2c(C=O)c(O)ccc12 | +
COc1ccc(Nc2n[nH]nc2C(=O)NCc2ccc3c(c2)OCO3)cc1 | i
COc1ccc(OC)c(CCN2C(=O)c3cc4occc4n3CC2(C)C(=O)NC2CCCCCC2)c1 (stereo unspecified) | i
CCC(C)NC(=O)c1ccc2c(=O)n(Cc3ccccc3)c3nn(Cc4ccc(Cl)cc4)c(=O)n3c2c1 (stereo unspecified) | i
C=C1C(=O)O[C@@H]2CC(C)=C([C@@H](C)CCCOC(C)=O)[C@@H](O)[C@H]12 | +
NCCc1ccc(O)c(O)c1 | +
SMILES | Methyltransferases
COc1c(CCC(=O)O)cccc1O[C@@H]1O[C@H](CO)[C@@H](O)[C@H](O)[C@H]1O | +
COc1ccccc1OCCN1CC(COc2cccc3[nH]c4ccccc4c23)OCC1=O (stereo unspecified) | i
CC1(C(=O)NCc2ccccc2)Cn2c(ccc2-c2ccco2)C(=O)N1Cc1ccc(Cl)cc1 (stereo unspecified) | i
Oc1ccc(Nc2nc(-c3ccc(Cl)cc3)cs2)cc1 | i
Cc1ccccc1CNC(=O)Cn1ccc2cc(S(=O)(=O)N3CCC(C)CC3)ccc21 | i
CN(C)CCCN1c2ccccc2Sc2ccccc21 | i
CCOc1ccc(CCN2C(=O)c3c(C(=O)OC)ncn3CC2(C)C(=O)NC2CCCCC2)cc1 (stereo unspecified) | i
COc1ccc(-c2n[nH]n3c2nc(=O)c2ccc(C(=O)NCc4ccc(Cl)cc4)cc23)cc1 | i
c1cc(NCCc2c[nH]c3ccccc23)cc(Nc2ccncc2)c1 | +
